The values that follow come from PubChem BioAssay.

A number with no mark means an inactive call. The source made the active and inactive calls.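 The calls were made as follows, unless noted: active = mean inhibition above 46.5%, the solvent-only control mean plus 3 SD; inactive = the rest.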

Assay [1] deals with transactivating tegument protein VP16 (Human herpesvirus 1). In words: compounds suppressing VP16-driven luciferase signal – cell-based, luminescence, single concentration, counter-screen for SRC2 inhibitor project (AID 652007; in the data active = inhibition above about 36%). The following applies: cell-based VP16 transactivation luciferase reporter, at 8.9 µM, hits give high values.
For assay [2], the target named is Nuclear receptor coactivator 2 (Homo sapiens) (UniProt Q15596). In words: inhibition of GAL4-SRC2 driven luciferase expression – cell-based, luminescence, HEK293, triplicate, confirmation (AID 652008).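 Also: 0% = DMSO-treated cells and 100% = Gossypol at 36 µM.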 Conditions: HEK293 GAL4-SRC2 luciferase reporter, at 8.9 µM, hits give high values.
Chain of Nuclear receptor coactivator 2 (Homo sapiens) (Q15596 whole entry, looked up, the tested form may be a part): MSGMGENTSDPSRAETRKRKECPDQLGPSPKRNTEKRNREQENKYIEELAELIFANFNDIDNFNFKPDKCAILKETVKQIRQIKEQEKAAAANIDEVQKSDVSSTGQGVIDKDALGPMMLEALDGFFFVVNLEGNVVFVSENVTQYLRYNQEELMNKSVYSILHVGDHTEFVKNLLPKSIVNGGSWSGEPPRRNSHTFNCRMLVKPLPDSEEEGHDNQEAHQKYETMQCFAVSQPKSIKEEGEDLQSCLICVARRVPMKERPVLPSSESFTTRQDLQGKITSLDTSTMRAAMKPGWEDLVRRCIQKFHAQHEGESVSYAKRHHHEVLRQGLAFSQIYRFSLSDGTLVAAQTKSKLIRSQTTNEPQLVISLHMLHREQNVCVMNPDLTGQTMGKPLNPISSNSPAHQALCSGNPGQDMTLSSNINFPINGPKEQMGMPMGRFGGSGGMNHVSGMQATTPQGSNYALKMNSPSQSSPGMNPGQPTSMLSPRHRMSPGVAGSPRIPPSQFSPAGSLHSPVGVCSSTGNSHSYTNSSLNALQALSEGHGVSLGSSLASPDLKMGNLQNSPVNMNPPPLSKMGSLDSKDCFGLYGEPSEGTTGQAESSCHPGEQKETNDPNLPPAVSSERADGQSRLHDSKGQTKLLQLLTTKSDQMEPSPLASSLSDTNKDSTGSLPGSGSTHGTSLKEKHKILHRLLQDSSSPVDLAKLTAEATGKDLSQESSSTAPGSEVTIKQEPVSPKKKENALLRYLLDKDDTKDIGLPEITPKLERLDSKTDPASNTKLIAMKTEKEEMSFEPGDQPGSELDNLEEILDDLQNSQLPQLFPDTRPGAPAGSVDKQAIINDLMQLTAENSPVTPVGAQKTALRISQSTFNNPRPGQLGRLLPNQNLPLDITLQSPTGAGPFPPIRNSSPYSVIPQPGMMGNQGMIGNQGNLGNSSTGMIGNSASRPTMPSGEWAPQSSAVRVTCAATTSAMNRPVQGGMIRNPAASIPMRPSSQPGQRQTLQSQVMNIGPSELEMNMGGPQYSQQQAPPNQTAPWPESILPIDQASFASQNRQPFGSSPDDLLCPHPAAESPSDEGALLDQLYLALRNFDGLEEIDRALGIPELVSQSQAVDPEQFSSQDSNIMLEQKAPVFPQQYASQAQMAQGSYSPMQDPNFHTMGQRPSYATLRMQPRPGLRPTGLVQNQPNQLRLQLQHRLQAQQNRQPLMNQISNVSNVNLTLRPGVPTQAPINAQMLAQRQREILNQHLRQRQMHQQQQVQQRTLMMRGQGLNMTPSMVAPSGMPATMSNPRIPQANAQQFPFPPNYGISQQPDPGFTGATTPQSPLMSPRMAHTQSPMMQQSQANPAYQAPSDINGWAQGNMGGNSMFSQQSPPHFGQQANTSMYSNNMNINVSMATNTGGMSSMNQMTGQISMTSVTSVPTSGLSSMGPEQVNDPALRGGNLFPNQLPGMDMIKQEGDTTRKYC

Regarding `Cc1ccc(Nc2nc(-c3c(C)nc4ccccn34)cs2)cc1`, the figures for the inhibition in assay [1] and in assay [2] were -16.9% and 20.1%, respectively.

On to `CC(=O)c1c(C)[nH]c(C(=O)Nc2ccc(N3CCCCCC3)cc2)c1C`, for which the results for the inhibition in assay [1] and in assay [2] were -41.5% and 19.9%, respectively.

Turning to `CCOC(=O)c1ccccc1NC(=O)Cn1c(-c2nonc2N)nc2ccccc21`, the inhibition in assay [1] is -1.87%; in assay [2], 6.09%.

With `COc1ccc(OCCCCn2c(CO)nc3ccccc32)cc1`, the inhibition was -6.88% in assay [1] and -14.2% in assay [2].

In the case of `O=C(O)c1cccc(CSc2nnc(-c3ccc(Cl)cc3)o2)c1`, the inhibition in assay [1] was 41.3% (active); in assay [2] it was 43.1%.

For `O=C1CCCC/C1=C/Nc1ccc2c(c1)OCO2`, the inhibition in assay [1] is -58.7%; in assay [2], -65.5%.

As to `O=C(NC1=NCCS1)C1COc2ccccc2O1` (stereo unspecified), the inhibition in assay [1] is 29.5%; in assay [2] it was 47.7% (active).

On to `CCc1ccc(C=C2SC(=S)N(CCCC(=O)Nc3ccc(C(=O)O)cc3)C2=O)cc1`, for which the results for the inhibition in assay [1] and in assay [2] were -9.93% and -5.86%, respectively.

For the compound `COc1ccc(CNC(=O)C2CCCN(Cc3nc(-c4cccc(C)c4)oc3C)C2)cc1` (stereo unspecified), the inhibition in assay [1] is -10.5%; in assay [2], 0.33%.

Take `COc1ccc(-c2cc(C(=O)O)c(C)o2)cc1OC`: the inhibition in assay [1] is -74%; in assay [2] it was -11.1%.

For the compound `CC(C)Oc1ccc(S(=O)(=O)N2CCCCC2)cc1NC(=O)C1CCCC1`, the inhibition in assay [1] is 11.3%; in assay [2] it was 2.87%.

In the case of `CCCCc1ccc(S(=O)(=O)N/N=C(/C)c2ccncc2)cc1`, the results for the inhibition in assay [1] and in assay [2] were 30.5% and 68.7% (active), respectively.

Turning to `CCOc1cc(NC(=S)NCc2ccco2)c(OCC)cc1NC(=O)CC`, the figures for the inhibition in assay [1] and in assay [2] were -10.4% and -9.88%, respectively.
